About 83,000 compounds went through this panel and 20% of them were active in at least one assay; those are over-represented in the sample as a whole.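 In brief: 96-well plates, 48 h treatment, single concentration, percent growth endpoint.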 Calls of active or inactive are those of the source. Rule for the calls: active = growth percent below 10; inactive = the rest.
The compounds below were run on HOP-92 NSCLC (assay: NCI-60 one-dose screen, 48 h (100 = growth as untreated, 0 = no growth, -100 = all killed)). Conditions: 10 µM unless noted.

| Structure (SMILES) | growth |
| --- | --- |
| COc1cc2c3c(c1)nc(C)n3CCC2 | 94.9% (inactive) |
| Cc1sc2c(c1C)c(=O)nc1c(-c3nc4ccccc4s3)n[nH]n12 | 88.7% (inactive) |
| COc1cc2c(cc1OCCCCCN1CCN(c3ncnc4ccccc34)CC1)N=CC1CCCN1C2=O (centres undefined) | -63.8% (active) |
| COc1cc2c(cc1OCCCCN1CCN(CC(=O)Nc3ccc(Cl)cc3C(=O)c3ccccc3Cl)CC1)N=CC1CCCN1C2=O (centres undefined) | -85.6% (active) |
| CCOC(=O)C1=C(C)NC(=O)NC1c1cc(=O)oc2ccc(C)cc12 (centres undefined) | 95.6% (inactive) |
| COc1ccc2nc3cc(Cl)ccc3c(Nc3ccc(N(C)C)cc3)c2c1 | 76.3% (inactive) |
| C[C@@H](C[C@H](CCO)c1cc(C(F)(F)F)cc(C(F)(F)F)c1)c1ccc2ccccc2c1 | 96.5% (inactive) |
| COc1ccc2c(CCCc3ccc(Cl)cc3Cl)c3[n+](cc2c1OC)CCc1cc2c(cc1-3)OCO2 | 0.488% (active) |
| COc1cc2c(cc1OCCCCCCN1CCN(c3ncnc4ccccc34)CC1)N=CC1CCCN1C2=O (centres undefined) | -21.7% (active) |
| c1cc[n+](Cc2c3ccccc3cc3c2ccc2ccccc23)cc1 | 25% (inactive) |
| CC(C)[C@@H]1CC[C@]2(CO2)[C@@H]2C(=O)OCC(C(=O)O)=C[C@H]21 | -11.9% (active) |
| N#Cc1c(NC(=O)c2cccs2)[n+]([O-])c2ccc(F)cc2[n+]1[O-] | 73.3% (inactive) |
| CC(CCCC(=O)O)c1ccoc1 (centres undefined) | 108% (inactive) |
| CCCCCCCC(=O)SCC/C=C/[C@@H]1CC(=O)NCc2nc(co2)C2=N[C@@](C)(CS2)C(=O)N[C@@H](C(C)C)C(=O)O1 | -15.5% (active) |

Source: PubChem BioAssay (NCI)
